Laboratory results from PubChem BioAssay AID1159580 (chemical genetic matrix, 2015).
Several values for one entry are separate records, joined by “and”; a condition that tells them apart may be missing. Equal values may be shown once. About 2,000 (36%) of roughly 5,500 compounds were called active. Another 18% or so got no clear call; they are omitted. Cut-off read from the data, not from the text of the source: active = normalized growth mostly below about 0.91 (no sharp cut-off); inconclusive = no clear call, values can overlap the other calls; inactive = mostly above about 0.92. This is one part of the list.

Assay: chemical genetic growth profiling, strain panel (AID 1159580);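 note: tested at 20 µM; growth read once vehicle control cultures reached saturation at 30 °C; 1 = growth at the plate median or of vehicle wells; lower values mean less growth of the strain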
Details: S. cerevisiae deletion strains, growth OD

Measured: normalized growth

COc1ccccc1N1CCNCC1
inactive: locus YAL013W, strain DEP1, hits give low values 1.01 and 0.975 | locus YAL040C, strain CLN3, hits give low values 0.965 | locus YBR021W, strain FUR4, hits give low values 1.01 | locus YBR229C, strain ROT2, hits give low values 1.01 | locus YCL029C, strain bik1, hits give low values 1.03 | locus YCL061C, strain MRC1 (second series), hits give low values 0.993 | locus YDL035C, strain GPR1, hits give low values 1.01 | locus YDL074C, strain BRE1, hits give low values 1.01 | locus YDL101C, strain DUN1, hits give low values 1 | locus YDL134C, strain PPH21, hits give low values 1.01 | locus YDL185W, strain tfp1, hits give low values 1.03 | locus YDL192W, strain arf1, hits give low values 1.03 | locus YDR101C, strain arx1, hits give low values 1.02 | locus YDR150W, strain NUM1, hits give low values 1 and 0.996 | locus YDR162C, strain NBP2, hits give low values 1.01 | locus YDR318W, strain mcm21, hits give low values 1.03 | locus YDR363W, strain ESC2, hits give low values 0.962 | locus YDR388W, hits give low values 1.03 | locus YDR502C, strain sam2, hits give low values 1.02 | locus YEL061C, strain CIN8, hits give low values 1.01 | locus YER002W, strain NOP16, hits give low values 0.99 | locus YER110C, hits give low values 1.03 | locus YER155C, strain BEM2, hits give low values 1.01 | locus YER167W, strain BCK2, hits give low values 1.03 | locus YGL078C, strain dbp3, hits give low values 1.02 | locus YGL086W, strain mad1, hits give low values 1.02 | locus YGL248W, strain PDE1, hits give low values 1.01 | locus YGR078C, strain PAC10, hits give low values 1 | locus YGR135W, strain pre9, hits give low values 1.02 | locus YGR229C, strain SMI1, hits give low values 0.999 | locus YGR252W, strain gcn5, hits give low values 1.05 | locus YHR030C, strain SLT2, hits give low values 0.999 | locus YHR079C, strain IRE1 (second series), hits give low values 1.03 | locus YHR094C, strain hxt1, hits give low values 1.03 | locus YHR129C, strain ARP1, hits give low values 1 | locus YHR200W, strain rpn10, hits give low values 1.03 | locus YIL066C, strain RNR3, hits give low values 1.01 | locus YIL073C, strain SPO22, hits give low values 1.12 | locus YIL125W, strain kgd1, hits give low values 1.02 | locus YIR030C, strain dcg1, hits give low values 1.04 | locus YJL095W, strain BCK1, hits give low values 1 | locus YJL134W, strain LCB3, hits give low values 0.999 | locus YJL168C, strain set2, hits give low values 1.04 | locus YJL187C, strain SWE1 (second series), hits give low values 1.01 | locus YJR043C, strain POL32, hits give low values 1.01 | locus YJR075W, strain HOC1, hits give low values 0.969 and 0.984 | locus YKL009W, strain mrt4, hits give low values 0.986 | locus YKL068W, hits give low values 1.01 | locus YKL085W, strain MDH1 (second series), hits give low values 1.04
